Cruzain noTriton: cruzain (T. cruzi) inhibition without detergent; P25779; purified cruzain, Z-FR-AMC fluorescence, no detergent; Potency, µM, without a hit: max response, negative = inhibition, usual class: inhibitors; actives 2.3% (n = 200,000);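 note: plate controls were enzyme without inhibitor for no effect and buffer without enzyme for full effect; nearly all actives have a fitted effect of over 40% in size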
Target sequence (P25779 123-467 limits assumed): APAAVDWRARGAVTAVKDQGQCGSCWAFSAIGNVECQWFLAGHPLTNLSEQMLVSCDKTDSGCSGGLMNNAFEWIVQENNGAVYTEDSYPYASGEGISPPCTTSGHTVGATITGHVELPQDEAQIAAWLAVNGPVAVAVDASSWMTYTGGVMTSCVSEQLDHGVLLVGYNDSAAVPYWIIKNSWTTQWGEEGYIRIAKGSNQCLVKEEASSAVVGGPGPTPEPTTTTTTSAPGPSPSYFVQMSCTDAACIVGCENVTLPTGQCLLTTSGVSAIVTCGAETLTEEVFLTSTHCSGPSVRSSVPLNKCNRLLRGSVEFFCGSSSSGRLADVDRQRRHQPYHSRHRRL
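Purified cruzain at 1.5 nM, pre-incubated 15 min with compound at room temperature in 100 mM sodium acetate pH 5.5, 5 mM DTT, 0.00005% Triton X-100. Reaction started with 2 uM Z-FR-AMC; AMC fluorescence increase over 60 s gives rate.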
Cruzain Triton: inhibitors of Trypanosoma cruzi cruzain with detergent. purified cruzain, Z-FR-AMC fluorescence, 0.01% Triton. Potency, µM, inactives show max response, negative = inhibition, actives largely listed as inhibitors. actives 0.43% (n = 200,000);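 note: plate controls were neutral wells for no effect and buffer without enzyme for full effect; nearly all actives have a fitted effect of over 40% in size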
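Detergent-containing arm of a paired screen for aggregation-based inhibition: 0.01% Triton X-100 present. Cruzain at 1.5 nM cleaved 2 uM Z-FR-AMC at pH 5.5 with 5 mM DTT; AMC fluorescence gain over 60 s measured activity.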
* = called active by the depositor. Shown are actives, neighbours in structure and some others; about 2.6% of the full set was active somewhere. Calls come from the whole dose curve; as a rule, active = well fitted curve in the direction sought with a large enough effect; inconclusive = small, poorly fitted or top-dose-only effect, or another doubt; inactive = no such curve, though single readings can be large; an effect the other way counts as inactive or inconclusive. Potency is the fitted concentration of half-maximal effect.

How did CC(=O)c1cccc(NC(=O)C(OC(=O)c2ccccc2NS(=O)(=O)c2cccs2)c2ccccc2)c1 (stereo unspecified) do in these assays?
Cruzain noTriton: 7.9µM*; Cruzain Triton: -3%

How did O=C(CCc1nc2ccccc2c(=O)[nH]1)OCC(=O)c1ccc(C2CCCCC2)cc1 do in these assays?
Cruzain noTriton: 16µM*; Cruzain Triton: -5%

Results for COc1ccc2c(C)c(CCC(=O)NCc3ccc(C)cc3)c(=O)oc2c1 ?
Cruzain noTriton: 0%; Cruzain Triton: -7%

What do the screens show for `CCN(C(=O)c1noc2c1COc1ccc(C)cc1-2)c1cccc(C)c1`?
Cruzain noTriton: -7%; Cruzain Triton: 1%

What do the screens show for `CCCCn1c(CCNC(=O)c2cccs2)nc2ccccc21`?
Cruzain noTriton: 10µM*; Cruzain Triton: -16%

Results for O=C(c1ccc2nc(-c3ccco3)c(-c3ccco3)nc2c1)N1CCN(c2ccccc2)CC1 ?
Cruzain noTriton: -2%; Cruzain Triton: inconclusive

Results for COc1ccc(-c2csc(NC(=O)COc3ccc(N(C)S(=O)(=O)c4ccc(C)cc4)cc3)n2)cc1 ?
Cruzain noTriton: 7.9µM*; Cruzain Triton: 1%

Results for Cc1ccsc1CN(C(=O)COc1cccc(C)c1C)C1CCS(=O)(=O)C1 (stereo unspecified) ?
Cruzain noTriton: 16%; Cruzain Triton: -5%

What do the screens show for `CCn1c(CNc2ccc(F)cc2)nnc1SCCN1CCCCC1`?
Cruzain noTriton: -1%; Cruzain Triton: -1%

What do the screens show for `Cc1ccc2c(c1[N+](=O)[O-])C(=O)c1ccccc1C2=O`?
Cruzain noTriton: 2%; Cruzain Triton: 6%

What do the screens show for `O=C(Cc1ccccc1)Nc1ccc(N2CCCC2)cc1`?
Cruzain noTriton: 13µM*; Cruzain Triton: inconclusive

How did Cc1ccc(NC(=O)CC2Nc3ccccc3NC2=O)cc1C (stereo unspecified) do in these assays?
Cruzain noTriton: 0%; Cruzain Triton: -12%

What do the screens show for `Cc1cc2oc(=O)cc(CN3CCOCC3)c2cc1C`?
Cruzain noTriton: -9%; Cruzain Triton: 0%

Results for Cc1ccc([C@@H](O)c2cnc(C)n2Cc2ccccc2)cc1 ?
Cruzain noTriton: 1%; Cruzain Triton: 4%

How did CCOC(=O)c1c(NC(=O)CSc2c[nH]c3ccccc23)sc2c1CCC2 do in these assays?
Cruzain noTriton: 32µM*; Cruzain Triton: -5%

What do the screens show for `CC(C)Oc1ccc(C(=O)Nc2c(C(=O)Nc3cccc(F)c3)oc3ccccc23)cc1`?
Cruzain noTriton: 3%; Cruzain Triton: 0%

Results for Cc1cccc(N2CCN(S(=O)(=O)c3cc(Br)cc4c3N(C(=O)C3CC3)CC4)CC2C)c1 (stereo unspecified) ?
Cruzain noTriton: 4%; Cruzain Triton: 1%

How did Cc1ccc(C)c(NC(=O)C(=O)NCCc2csc3nc(-c4ccccc4C)nn23)c1 do in these assays?
Cruzain noTriton: -12%; Cruzain Triton: 3%

What do the screens show for `CC(C)CN(CCNC(=O)c1cc(-c2cccs2)nc2ccccc12)CC(C)C`?
Cruzain noTriton: 5%; Cruzain Triton: -2%

Results for COc1cc(NC(=O)CCc2c(C)nc3c4c(C)cc(C)nc4nn3c2C)cc(OC)c1 ?
Cruzain noTriton: inconclusive; Cruzain Triton: -12%

Results for CCc1ccccc1NC(=O)N(C)CCc1c(C)nn(C)c1C ?
Cruzain noTriton: 0%; Cruzain Triton: 7%

What do the screens show for `Cc1[nH]c2c(C)cccc2c1CCNC(=O)c1ccc2c(c1[N+](=O)[O-])C(=O)c1ccccc1C2=O`?
Cruzain noTriton: 7.9µM*; Cruzain Triton: 3%

Results for Cc1cccc(NC(=O)Cn2cc(S(=O)(=O)c3ccc(F)cc3)c(=O)c3cc4c(cc32)OCO4)c1 ?
Cruzain noTriton: inconclusive; Cruzain Triton: -3%

How did CSCC[C@H](NC(=O)OC(C)(C)C)c1nnc(SCc2ccccc2)o1 do in these assays?
Cruzain noTriton: -5%; Cruzain Triton: -3%

What do the screens show for `COc1ccc(N/C=C\C(=O)c2ccc3c(c2)OCO3)cc1OC`?
Cruzain noTriton: 3%; Cruzain Triton: -7%

Results for CC(=O)N=c1sc2ccccc2n1C ?
Cruzain noTriton: -4%; Cruzain Triton: 0%

Results for N#Cc1ccc(C23CC4(C2)[C@H](CN(Cc2ccc(-c5ccccc5)cc2)[C@@H]4c2ccccc2)C3c2ccccc2)cc1 (stereo partly specified) ?
Cruzain noTriton: 13µM*; Cruzain Triton: -4%

How did C/C(=N\N=C(/N)SC1CC(=O)N(c2ccc(Cl)cc2)C1=O)c1cccs1 (stereo unspecified) do in these assays?
Cruzain noTriton: -4%; Cruzain Triton: -16%

How did O=C(Cc1cccs1)Nc1nc(-c2ccccc2)cs1 do in these assays?
Cruzain noTriton: 0%; Cruzain Triton: -10%

Results for COc1cc(OC)c(NC(=O)C(C)n2nc(-c3ccc(C)c(C)c3)ccc2=O)cc1Cl (stereo unspecified) ?
Cruzain noTriton: inconclusive; Cruzain Triton: -9%

What do the screens show for `Cc1cc(C)c(NC(=O)Cn2nnc(-c3ccccc3)n2)c(C)c1`?
Cruzain noTriton: 0%; Cruzain Triton: 1%

What do the screens show for `Cc1ccc2c(c1)N(C(=O)C1CCN(S(=O)(=O)c3c(C)noc3/C=C/c3ccccc3F)CC1)CCO2`?
Cruzain noTriton: 13µM*; Cruzain Triton: -5%

How did COc1ccc(CCNC(=O)Cn2c(=O)n(-c3ccc(C)c(C)c3)c(=O)c3c(C)c(C)sc32)cc1OC do in these assays?
Cruzain noTriton: inconclusive; Cruzain Triton: -1%

What do the screens show for `N#C/C(=C\c1ccc(-c2cccc(Cl)c2)o1)C(=O)Nc1cccc2cccnc12`?
Cruzain noTriton: 3.2µM*; Cruzain Triton: 0%

How did COc1ccc(-c2cc(-c3ccccc3)nc(SCC(=O)Nc3nccs3)c2C#N)cc1 do in these assays?
Cruzain noTriton: 7.9µM*; Cruzain Triton: -8%

Results for O=C(CNC(=O)c1ccc(Cl)cc1)OCc1nc2ccccc2s1 ?
Cruzain noTriton: 16µM*; Cruzain Triton: 14µM*

What do the screens show for `Cc1ccccc1C(=O)NNC(=O)c1ccc(F)cc1`?
Cruzain noTriton: -1%; Cruzain Triton: -2%

What do the screens show for `COCCn1c(=O)c(C)nc2cnc(N3CCNCC3)nc21`?
Cruzain noTriton: 2%; Cruzain Triton: -11%

Results for Cc1cccc(-c2nc(C)c(CCNC(=O)C(=O)Nc3cccc(Cl)c3C)s2)c1 ?
Cruzain noTriton: -16%; Cruzain Triton: 1%

Results for COc1ccc2c(-c3cc4ccc(OCc5ccc(F)cc5)cc4oc3=O)cc(=O)oc2c1 ?
Cruzain noTriton: 10µM*; Cruzain Triton: -7%

How did C=Cc1ccc(CN2C(=O)c3ccccc3Sc3ccc(C(=O)OCc4ccco4)cc32)cc1 do in these assays?
Cruzain noTriton: 13µM*; Cruzain Triton: -2%

Results for CCn1nc(C)c2c(-c3ccccc3)cc(=O)n(C(C)C(=O)NCc3cccc(OC)c3)c21 (stereo unspecified) ?
Cruzain noTriton: inconclusive; Cruzain Triton: -9%

Results for CCn1c(C(=O)Nc2ccc(C)cc2C)cc2sc(Cl)cc21 ?
Cruzain noTriton: 16%; Cruzain Triton: 15%

Source: PubChem
